Measured values reported in PubChem BioAssay AID734 (The Scripps Research Institute Molecular Screening Center, 2007).
Screen size: about 5,100 compounds; fewer than 10 were called active.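 The calls were made as follows: active = inhibition above the mean inhibition over all tested compounds plus 3 SD (cut at about 75% in these data); inactive = the rest.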 The list is a sample of the results.

Biological target: Collagenase 3 (Homo sapiens) (UniProt P45452)
Assay: MMP13 inhibitors among fluorescent compounds, confirmation, biochemical, possible fluorescent artifacts, delta fluorescence (AID 734);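 also: 0% = DMSO only wells and 100% = 8 µM reference MMP13 inhibitor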
Conditions: MMP13 fTHP FRET cleavage, delta fluorescence 4 h; hits give high values;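 each compound tested at 4 µM nominal in triplicate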

inhibition, inactive:
CC1CCCN(C/C(O)=C(\C#N)c2nc3ccccc3[nH]2)C1 (configuration not stated) 4.57%
c1ccc(-c2noc(-c3cccc4ccccc34)n2)nc1 6.64%
Cc1cc(C)c2c(n1)nn1c(N3CCN(c4ccccc4)CC3)cc(C)nc21 -3.18%
O=C(Nc1ccc(-c2nc3cccnc3s2)cc1)c1ccco1 4.83%
CCOC(=O)c1oc2cccc(OCC(O)CNC(C)C)c2c1C (configuration not stated) -6.29%
COc1cc2ccccc2cc1C(=O)OCC(=O)N1CCOCC1 6.42%
Cc1cc(C)c2c(N)c(C(=O)Nc3nccs3)sc2n1 -7.23%
CC(C)c1nc(N2CCOCC2)c(C#N)c2c1CCC2 -3.95%
Cc1onc(-c2ccccc2)c1C(=O)Nc1ccc2c(C)cc(=O)oc2c1 2.15%
O=c1cc(CN2CCN(c3ccccc3)CC2)c2cc(O)c(-c3ccccc3)cc2o1 8.57%
O=C(C1CCCN(S(=O)(=O)c2cnc[nH]2)C1)N1CCN(Cc2ccccc2)CC1 (configuration not stated) 6.19%
COCCOC(=O)c1cc(C(=O)c2cc(F)ccc2O)coc1=N 6.65%
C=C(Cl)COc1ccc2c(CC)cc(=O)oc2c1 6.13%
Cc1onc(-c2ccccc2Cl)c1C(=O)Nc1nnc(-c2ccc(F)cc2)s1 6.05%
Cc1cc(NC(=O)CSc2ccc3nnc(-c4cccnc4)n3n2)no1 0.22%
Cc1cccn2c(=O)c3cc(C(=O)N4CCN(C(=O)c5ccco5)CC4)n(C)c3nc12 0.62%
Cc1cccn2c(=O)c(C=Nc3ccc(Cl)cc3)c(NCCO)nc12 -0.72%
COc1ccc(CCNc2oc(-c3ccc(OC)c(OC)c3)nc2C#N)cc1 1.68%
N#Cc1nc(-c2ccc(F)cc2)oc1NCc1cccc2c1OCO2 -9.16%
COc1ccc(O)c(C(=O)c2cc(C#N)c(=O)n(-c3c(C)n(C)n(-c4ccccc4)c3=O)c2)c1 6.02%
Cc1ccc(S(=O)(=O)N2CCCC2C(=O)Oc2ccccc2)cc1 (configuration not stated) 5.98%
CCCSc1n[nH]c(NC(C)=O)n1 3.35%
Cc1cccc2cc(C#N)c(NCCNS(=O)(=O)c3ccc4c(c3)OCCO4)nc12 3.35%
N#CCSc1nc2[nH]ncc2c(=O)n1-c1ccccc1Br 5.49%
CCN(CC)C(=O)Sc1cccc2cccnc12 7.36%
CC(C)OCCCn1c(-c2ccco2)nc2nc3ccccc3nc21 -87.8%
O=C(NCCN1CCOCC1)c1cc2ccccc2[nH]1 3.77%
